From PubChem BioAssay (EPA / NIEHS)
Active and inactive are the calls of the source. Rule for the calls: active = hit-call score of the fitted dose curve at least 0.9, where 1 is the maximum; inactive = score below 0.9.

Tests used:
Details in all cases: mRNA level, 48 h; actives raise or lower the signal
[1] = read-out: Fatty acid synthase (Homo sapiens) (UniProt P49327); experiment: LTEA_HepaRG_FASN: Life Technologies and Expression Analysis (LTEA) Assay for Fatty Acid Synthase (FASN) using HepaRG (AID 2283448)
Summary of the method: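 FASN expression changes, up or down relative to 0.5% DMSO, were measured by qRT-PCR in human HepaRG cells after 48 h treatment with chemicals at eight concentrations (half-log steps from 100 uM).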

[2] = read-out: Cyclin D2 (CCND2), CCND2 (gene 894); experiment: LTEA_HepaRG_CCND2: Life Technologies and Expression Analysis (LTEA) Assay for Cyclin D2 (CCND2) using HepaRG (AID 2283449);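 note: CCND2 transcript measured by TaqMan qRT-PCR and normalised to three housekeeping genes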
Summary of the method: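 Differentiated human HepaRG cells were exposed for 48 h in serum-free induction medium to eight half-log concentrations topping at 100 uM (0.5% DMSO vehicle). CCND2 mRNA was quantified by TaqMan qRT-PCR, normalised to ACTB, GAPDH and POLR2A, and fitted bidirectionally against DMSO.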

[3] = read-out: Cyclin Dependent Kinase Inhibitor 1A (CDKN1A), CDKN1A (gene 1026); experiment: LTEA_HepaRG_CDKN1A: Life Technologies and Expression Analysis (LTEA) Assay for Cyclin Dependent Kinase Inhibitor 1A (CDKN1A) using HepaRG (AID 2283450)
Summary of the method: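 Cryopreserved HepaRG cells were plated and cultured 48 h, then switched to serum-free induction medium. Chemicals (eight half-log concentrations, top 100 uM, 0.5% DMSO) were applied for 48 h. Lysates underwent qRT-PCR for CDKN1A with housekeeping normalization.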

[4] = read-out: Cyclin D1 (CCND1), CCND1 (gene 595); experiment: LTEA_HepaRG_CCND1: Life Technologies and Expression Analysis (LTEA) Assay for Cyclin D1 (CCND1) using HepaRG (AID 2283451);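 for AC50: TaqMan qRT-PCR transcript level normalised to ACTB GAPDH and POLR2A housekeeping genes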
Summary of the method: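 Human liver HepaRG line; 48 h dosing, 8 conc. ≤100 uM, 0.5% DMSO; TaqMan qRT-PCR mRNA, 3 housekeeping genes; bidirectional curve fit vs DMSO.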

[5] = read-out: flavin-containing dimethylaniline monooxygenases 3 (FMO3), FMO3 (gene 2328); experiment: LTEA_HepaRG_FMO3: Life Technologies and Expression Analysis (LTEA) Assay for flavin-containing dimethylaniline monooxygenases 3 (FMO3) using HepaRG (AID 2283453)
Summary of the method: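 Differentiated HepaRG cells in serum-free induction medium, exposed 48 h in duplicate to 8 half-log concentrations up to 100 uM in 0.5% DMSO. FMO3 mRNA by qRT-PCR, normalized to ACTB, GAPDH, POLR2A; bidirectional fit vs DMSO.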

[6] = read-out: Cytochrome P450 (CYP1A1), CYP1A1 (gene 1543); experiment: LTEA_HepaRG_CYP1A1: Life Technologies and Expression Analysis (LTEA) Assay for Cytochrome P450 (CYP1A1) using HepaRG (AID 2283454)
Summary of the method: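 Induction of CYP1A1 mRNA in a human hepatic cell line was measured 48 h after dosing, with 1 mM phenobarbital as induction positive control and 0.5% DMSO vehicle as baseline for bidirectional curve fitting.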

[7] = read-out: Forkhead box O1 (FOXO1), FOXO1 (gene 2308); experiment: LTEA_HepaRG_FOXO1: Life Technologies and Expression Analysis (LTEA) Assay for Forkhead box O1 (FOXO1) using HepaRG (AID 2283456)
Summary of the method: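 Differentiated human HepaRG cells in serum-free induction medium were exposed in duplicate for 48 h to eight half-log concentrations (top 100 uM, 0.5% DMSO). FOXO1 mRNA was measured by TaqMan qRT-PCR, normalised to ACTB, GAPDH and POLR2A, and fitted bidirectionally against DMSO.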

[8] = read-out: growth arrest and DNA damage 45 (GADD45A), GADD45A (gene 1647); experiment: LTEA_HepaRG_GADD45A: Life Technologies and Expression Analysis (LTEA) Assay for growth arrest and DNA damage 45 (GADD45A) using HepaRG (AID 2283458)
Summary of the method: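 Cells plated and cultured 48 h, switched to serum-free induction medium, then dosed for 48 h (100 uM top, half-log dilutions, 0.5% DMSO). RNA was isolated and transcript measured by Fluidigm qRT-PCR.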

[9] = read-out: Forkhead box O3 (FOXO3), FOXO3 (gene 2309); experiment: LTEA_HepaRG_FOXO3: Life Technologies and Expression Analysis (LTEA) Assay for Forkhead box O3 (FOXO3) using HepaRG (AID 2283459)
Summary of the method: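 Differentiated human HepaRG cells in serum-free induction medium were exposed in duplicate for 48 h to eight half-log concentrations up to 100 uM in 0.5% DMSO. FOXO3 mRNA was quantified by qRT-PCR, normalized to ACTB, GAPDH and POLR2A, with bidirectional fitting versus DMSO.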

[10] = read-out: ABC Transporter (ABCB1), ABCB1 (gene 5243); experiment: LTEA_HepaRG_ABCB1: Life Technologies and Expression Analysis (LTEA) Assay for ABC Transporter (ABCB1) using HepaRG (AID 2283460)
Summary of the method: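 Differentiated human HepaRG cells, plated 48 h then switched to serum-free induction medium, were exposed in duplicate to eight half-log concentrations up to 100 uM in 0.5% DMSO for 48 h. ABCB1 mRNA was measured by TaqMan qRT-PCR, normalized to ACTB/GAPDH/POLR2A.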

[11] = read-out: growth arrest and DNA damage 45 (GADD45B), GADD45B (gene 4616); experiment: LTEA_HepaRG_GADD45B: Life Technologies and Expression Analysis (LTEA) Assay for growth arrest and DNA damage 45 (GADD45B) using HepaRG (AID 2283461)
Summary of the method: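 Values are bidirectional concentration-response fits against 0.5% DMSO controls. Underlying data: qRT-PCR mRNA levels in human HepaRG liver cells treated 48 h in serum-free induction medium, eight concentrations topping at 100 uM.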

[12] = read-out: ABC Transporter (ABCC3), ABCC3 (gene 8714); experiment: LTEA_HepaRG_ABCC3: Life Technologies and Expression Analysis (LTEA) Assay for ABC Transporter (ABCC3) using HepaRG (AID 2283462)
Summary of the method: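 Differentiated HepaRG liver cells receive test chemicals at eight concentrations (max 100 uM) for 48 h. Expression of ABCC3 is quantified by qRT-PCR against ACTB, GAPDH and POLR2A, and activity is fitted in both directions against the DMSO control.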

[13] = read-out: ABC Transporter (ABCB11), ABCB11 (gene 8647); experiment: LTEA_HepaRG_ABCB11: Life Technologies and Expression Analysis (LTEA) Assay for ABC Transporter (ABCB11) using HepaRG (AID 2283463)
Summary of the method: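 Differentiated human HepaRG cells were exposed for 48 h in serum-free induction medium to eight half-log concentrations up to 100 uM in 0.5% DMSO. ABCB11 mRNA was quantified by qRT-PCR, normalized to ACTB, GAPDH and POLR2A, and fitted bidirectionally versus DMSO.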

[14] = read-out: ABC Transporter (ABCC2), ABCC2 (gene 1244); experiment: LTEA_HepaRG_ABCC2: Life Technologies and Expression Analysis (LTEA) Assay for ABC Transporter (ABCC2) using HepaRG (AID 2283464)
Summary of the method: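 Gene expression of ABCC2 was determined by qRT-PCR in HepaRG cells exposed 48 h to chemicals (highest 100 uM, half-log dilutions). Activity was fitted in both directions relative to 0.5% DMSO vehicle.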

[15] = read-out: Broad substrate specificity ATP-binding cassette transporter ABCG2 (Homo sapiens) (UniProt Q9UNQ0); experiment: LTEA_HepaRG_ABCG2: Life Technologies and Expression Analysis (LTEA) Assay for ABC Transporter (ABCG2) using HepaRG (AID 2283465)
Summary of the method: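 Differentiated HepaRG cells in serum-free induction medium were exposed for 48 h, in duplicate, to eight half-log concentrations up to 100 uM in 0.5% DMSO. ABCG2 mRNA was measured by TaqMan qRT-PCR, normalized to ACTB, GAPDH and POLR2A, and fitted bidirectionally versus DMSO.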

[16] = read-out: ATP-citrate lyase (ACLY), ACLY (gene 47); experiment: LTEA_HepaRG_ACLY: Life Technologies and Expression Analysis (LTEA) Assay for ATP-citrate lyase (ACLY) using HepaRG (AID 2283466)
Summary of the method: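 Differentiated human HepaRG cells in serum-free induction medium exposed 48 h, in duplicate, to eight half-log concentrations from 100 uM top in 0.5% DMSO; ACLY mRNA measured by qRT-PCR, normalized to ACTB, GAPDH, POLR2A, fitted bidirectionally versus DMSO.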

[17] = read-out: Peroxisomal acyl-coenzyme A oxidase 1 (ACOX1) gene, ACOX1 (gene 51); experiment: LTEA_HepaRG_ACOX1: Life Technologies and Expression Analysis (LTEA) Assay for Peroxisomal acyl-coenzyme A oxidase 1 (ACOX1) gene using HepaRG (AID 2283467)
Summary of the method: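 Differentiated human HepaRG cells were exposed in duplicate for 48 h in serum-free induction medium to eight half-log concentrations up to 100 uM in 0.5% DMSO. ACOX1 mRNA was then quantified by TaqMan qRT-PCR, normalized to ACTB, GAPDH and POLR2A.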

[18] = read-out: CFLAR gene, CFLAR (gene 8837); experiment: LTEA_HepaRG_CFLAR: Life Technologies and Expression Analysis (LTEA) Assay for CFLAR gene using HepaRG (AID 2283455)
Summary of the method: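 HepaRG cells were plated for 48 h, switched to serum-free induction medium, then exposed in duplicate for 48 h to 8 concentrations (top 100 uM, half-log steps, 0.5% DMSO). CFLAR mRNA was measured by qRT-PCR, normalized to ACTB, GAPDH and POLR2A.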

[19] = read-out: catalase (CAT), CAT (gene 847); experiment: LTEA_HepaRG_CAT: Life Technologies and Expression Analysis (LTEA) Assay for catalase (CAT) using HepaRG (AID 2283452)
Summary of the method: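 Differentiated HepaRG cells in serum-free induction medium were dosed 48 h in duplicate, eight half-log concentrations from 100 uM in 0.5% DMSO. Transcript measured by TaqMan qRT-PCR, normalised to ACTB/GAPDH/POLR2A, fitted bidirectionally against DMSO.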

Measured: AC50

Sequence of Broad substrate specificity ATP-binding cassette transporter ABCG2 (Homo sapiens) (Q9UNQ0 whole entry, looked up): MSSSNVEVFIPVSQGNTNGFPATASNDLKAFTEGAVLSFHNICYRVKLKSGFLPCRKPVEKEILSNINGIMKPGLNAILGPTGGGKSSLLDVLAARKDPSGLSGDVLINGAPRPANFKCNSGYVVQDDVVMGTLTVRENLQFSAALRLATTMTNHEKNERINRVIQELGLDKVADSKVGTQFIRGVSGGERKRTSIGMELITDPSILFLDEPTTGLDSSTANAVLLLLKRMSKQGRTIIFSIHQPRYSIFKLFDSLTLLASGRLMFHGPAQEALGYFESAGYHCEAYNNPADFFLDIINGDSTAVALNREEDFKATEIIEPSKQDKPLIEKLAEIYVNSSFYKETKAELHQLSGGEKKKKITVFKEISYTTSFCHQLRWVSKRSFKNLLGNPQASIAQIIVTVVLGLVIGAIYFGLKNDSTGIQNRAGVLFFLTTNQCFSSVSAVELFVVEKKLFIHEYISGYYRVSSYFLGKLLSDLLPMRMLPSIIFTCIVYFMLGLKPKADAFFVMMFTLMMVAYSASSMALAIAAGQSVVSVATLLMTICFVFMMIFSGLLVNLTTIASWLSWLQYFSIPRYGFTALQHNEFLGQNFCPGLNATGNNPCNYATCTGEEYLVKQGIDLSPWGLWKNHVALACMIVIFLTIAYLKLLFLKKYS
Sequence of Fatty acid synthase (Homo sapiens) (P49327 whole entry, looked up): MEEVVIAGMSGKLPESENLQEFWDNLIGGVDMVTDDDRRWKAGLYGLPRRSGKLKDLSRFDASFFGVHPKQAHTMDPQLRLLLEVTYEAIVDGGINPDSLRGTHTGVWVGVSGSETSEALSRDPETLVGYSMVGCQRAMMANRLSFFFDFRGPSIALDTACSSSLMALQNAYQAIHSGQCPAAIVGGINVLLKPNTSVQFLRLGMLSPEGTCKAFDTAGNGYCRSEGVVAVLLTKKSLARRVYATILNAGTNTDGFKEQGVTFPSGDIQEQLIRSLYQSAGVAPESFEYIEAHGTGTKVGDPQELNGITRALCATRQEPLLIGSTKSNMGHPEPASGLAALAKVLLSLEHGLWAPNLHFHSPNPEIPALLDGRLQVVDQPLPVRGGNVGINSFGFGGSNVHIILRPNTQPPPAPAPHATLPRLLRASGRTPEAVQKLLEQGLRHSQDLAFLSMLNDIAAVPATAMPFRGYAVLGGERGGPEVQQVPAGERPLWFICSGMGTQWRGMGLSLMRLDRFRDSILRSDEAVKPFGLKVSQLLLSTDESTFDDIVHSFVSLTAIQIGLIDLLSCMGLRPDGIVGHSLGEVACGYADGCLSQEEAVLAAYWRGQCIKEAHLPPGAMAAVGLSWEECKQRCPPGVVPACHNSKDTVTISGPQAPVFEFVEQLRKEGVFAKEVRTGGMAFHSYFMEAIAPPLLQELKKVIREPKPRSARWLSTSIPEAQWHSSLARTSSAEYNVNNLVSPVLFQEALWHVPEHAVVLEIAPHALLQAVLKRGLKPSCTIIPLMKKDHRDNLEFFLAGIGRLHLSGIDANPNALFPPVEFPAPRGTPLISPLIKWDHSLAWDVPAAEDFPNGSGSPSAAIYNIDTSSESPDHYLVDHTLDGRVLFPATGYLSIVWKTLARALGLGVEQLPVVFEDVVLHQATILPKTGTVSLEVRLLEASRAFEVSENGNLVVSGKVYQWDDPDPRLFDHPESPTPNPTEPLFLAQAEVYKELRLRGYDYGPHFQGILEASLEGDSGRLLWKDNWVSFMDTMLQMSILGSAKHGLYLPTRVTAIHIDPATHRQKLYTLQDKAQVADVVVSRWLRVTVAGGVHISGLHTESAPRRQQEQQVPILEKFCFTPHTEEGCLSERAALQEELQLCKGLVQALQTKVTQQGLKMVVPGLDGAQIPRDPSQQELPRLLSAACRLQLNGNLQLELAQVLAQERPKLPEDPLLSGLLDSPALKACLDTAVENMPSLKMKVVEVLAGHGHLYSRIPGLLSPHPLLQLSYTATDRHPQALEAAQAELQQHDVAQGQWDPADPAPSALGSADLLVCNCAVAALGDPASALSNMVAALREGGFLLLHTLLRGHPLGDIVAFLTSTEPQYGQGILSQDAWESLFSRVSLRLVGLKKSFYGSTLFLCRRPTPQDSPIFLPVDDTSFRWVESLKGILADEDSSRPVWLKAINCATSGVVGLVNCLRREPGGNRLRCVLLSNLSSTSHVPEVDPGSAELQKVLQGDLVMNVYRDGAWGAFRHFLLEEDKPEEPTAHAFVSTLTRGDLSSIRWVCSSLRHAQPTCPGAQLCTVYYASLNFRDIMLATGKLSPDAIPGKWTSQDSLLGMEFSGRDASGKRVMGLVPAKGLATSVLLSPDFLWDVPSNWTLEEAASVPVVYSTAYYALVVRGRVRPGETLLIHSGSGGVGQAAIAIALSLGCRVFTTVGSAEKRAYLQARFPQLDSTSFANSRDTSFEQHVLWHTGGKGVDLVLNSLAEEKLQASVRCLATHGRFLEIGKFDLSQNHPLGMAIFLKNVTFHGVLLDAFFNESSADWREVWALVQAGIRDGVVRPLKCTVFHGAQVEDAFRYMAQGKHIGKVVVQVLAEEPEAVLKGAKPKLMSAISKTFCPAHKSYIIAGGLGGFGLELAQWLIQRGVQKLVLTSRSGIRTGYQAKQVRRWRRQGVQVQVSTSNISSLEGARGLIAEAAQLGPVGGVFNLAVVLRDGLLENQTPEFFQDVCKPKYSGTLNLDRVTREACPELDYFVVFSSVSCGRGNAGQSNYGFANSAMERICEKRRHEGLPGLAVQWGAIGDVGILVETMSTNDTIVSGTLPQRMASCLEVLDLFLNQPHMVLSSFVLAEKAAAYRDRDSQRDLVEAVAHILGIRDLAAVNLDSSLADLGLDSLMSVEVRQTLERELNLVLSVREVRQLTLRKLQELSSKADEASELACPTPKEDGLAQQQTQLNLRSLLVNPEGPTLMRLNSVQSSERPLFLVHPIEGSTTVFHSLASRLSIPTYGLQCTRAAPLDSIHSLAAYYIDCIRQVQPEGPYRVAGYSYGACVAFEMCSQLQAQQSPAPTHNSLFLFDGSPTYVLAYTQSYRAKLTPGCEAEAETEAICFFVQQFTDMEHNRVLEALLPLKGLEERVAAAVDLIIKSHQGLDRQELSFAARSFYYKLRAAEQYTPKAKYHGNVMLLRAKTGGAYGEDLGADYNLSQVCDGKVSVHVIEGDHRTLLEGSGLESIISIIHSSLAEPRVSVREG

CCCCCCCCCCCC(=O)OC
active: [6] 60.3 µM
not listed: [18] | [19]
inactive: all other assays above

CC(C)(C)c1cc(O)c(C(C)(C)C)cc1O
inactive: [2] | [3] | [4] | [9] | [11] | [15] | [16]
active: [1] 50 µM | [5] 78.1 µM | [18] 77.4 µM | [7] 77.7 µM | [8] 50 µM | [10] 90.3 µM | [12] 73.6 µM | [13] 72.7 µM | [14] 85.9 µM | [17] 77.3 µM

CC(C)c1ccc(C(=O)N=C(N)N)cc1S(C)(=O)=O
inactive: [1] | [5] | [11] | [12] | [16]
active: [2] 0.634 µM | [3] 0.361 µM | [4] 0.493 µM | [6] 0.6 µM | [7] 0.498 µM | [8] 0.676 µM | [9] 0.264 µM | [10] 8.32 µM | [13] 0.392 µM | [14] 14 µM | [15] 0.681 µM | [17] 7.39 µM

O=c1c(O)c(-c2ccc(O)c(O)c2)oc2cc(O)cc(O)c12
active: [5] 80 µM | [6] 0.634 µM | [13] 76.7 µM
not listed: [2] | [10]
inactive: all other assays above

C=CCOC(=O)c1ccccc1C(=O)OCC=C
active: [6] 50 µM
not listed: [2] | [18] | [19]
inactive: all other assays above

Oc1ccc2c(c1)OC[C@@H](N1CCC(O)(c3ccc(F)cc3)CC1)[C@H]2O
not listed: [2] | [19]
inactive: all other assays above

NC(=O)Cn1c(=O)cc(CCN2CCN(c3nccc4sccc34)CC2)c2ccc(F)cc21
active: [1] 29.5 µM | [3] 50 µM | [6] 10.1 µM | [7] 50 µM | [10] 36.6 µM | [12] 78.1 µM
not listed: [18] | [19]
inactive: all other assays above

C[C@]12C=CC(=O)C=C1CC[C@@H]1[C@@H]2C(=O)C[C@@]2(C)[C@H]1CC[C@]2(O)C(=O)CO
active: [4] 12.3 µM | [10] 50 µM | [14] 50 µM
not listed: [2] | [3] | [6] | [19]
inactive: all other assays above
